From PubChem BioAssay (Tox21)
Records with an inconclusive call do not appear. Active and inactive are the calls of the source. The call rests on the fitted dose curve; in most records, active means well fitted curve in the direction sought with a large enough effect in the repeat runs; inconclusive means weak or mixed curves; inactive means no such curve, though single readings can be large; an effect the other way counts as inactive or inconclusive.

Assays:
[1] = A CellTox Green Cytotoxicity Assay to monitor cytotoxicity in HEK293 cells - 32 hour (AID 1224881); further: nearly all actives have a fitted effect of over 40% in size
Outline: (§1)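 Nonlytic real-time cytotoxicity: HEK293 + CellTox Green reagent plated, 5 h preincubation, pintool compound addition (23 nL in DMSO), 37 C for 40 h, fluorescence measured at successive time points.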

[2] = A CellTox Green Cytotoxicity Assay to monitor cytotoxicity in HepG2 cells - 0 hour (AID 1224882); further: nearly all actives have a fitted effect of over 35% in size
Outline: (§2)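 Read-out is fluorescence of a cyanine dye excluded from live cells that stains DNA of dead HepG2 cells, with signal proportional to cytotoxicity. Plates were read at 0, 8, 16, 24, 32 and 40 h after compound addition.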

[3] = A CellTox Green Cytotoxicity Assay to monitor cytotoxicity in HepG2 cells - 32 hour (AID 1224883); further: nearly all actives have a fitted effect of over 50% in size; further: potency means the concentration at half of the fitted maximal effect
Outline: as §2

[4] = A CellTox Green Cytotoxicity Assay to monitor cytotoxicity in HEK293 cells - 8 hour (AID 1224884); further: nearly all actives have a fitted effect of over 35% in size
Outline: as §1

[5] = qHTS RealTime-Glo MT Cell Viability Assay in HepG2 cells - 16 hour (AID 1224885); further: nearly all actives have a fitted effect of over 50% in size
Outline: (§3)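 Viability was tracked continuously by NanoLuc luminescence from prosubstrate reduced by living HepG2 cells, at successive time points over 40 h of compound exposure. Cells with reagent were preincubated 5 h at 37 °C before compound addition.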

[6] = qHTS RealTime-Glo MT Cell Viability Assay in HEK293 cells - 24 hour (AID 1224886); further: top concentration of the series differs between compounds; nearly all actives have a fitted effect of over 50% in size
Outline: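 Viability tracked continuously by luminescence as live cells reduce a prosubstrate for NanoLuc; HEK293 cells preincubated 5 h, compound-treated at 37 C, and read at 0, 8, 16, 24, 32 and 40 h.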

[7] = qHTS RealTime-Glo MT Cell Viability Assay in HEK293 cells - 8 hour (AID 1224887); further: top concentration of the series differs between compounds; nearly all actives have a fitted effect of over 50% in size
Outline: (§4)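 Cells were seeded together with NanoLuc luciferase and a prosubstrate that viable cells reduce to a luciferase substrate. After a 5 h incubation at 37 C/5% CO2, compounds were added and luminescence was measured repeatedly during 40 h of treatment.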

[8] = A CellTox Green Cytotoxicity Assay to monitor cytotoxicity in HEK293 cells - 16 hour (AID 1224888); further: nearly all actives have a fitted effect of over 35% in size
Outline: as §1

[9] = qHTS RealTime-Glo MT Cell Viability Assay in HepG2 cells - 0 hour (AID 1224889); further: nearly all actives have a fitted effect of over 50% in size; further: potency means the concentration at half of the fitted maximal effect
Outline: as §3

[10] = qHTS RealTime-Glo MT Cell Viability Assay in HEK293 cells - 0 hour (AID 1224880); further: top concentration of the series differs between compounds; nearly all actives have a fitted effect of over 45% in size
Outline: as §4
On the % scale 0 is the no-effect control and ±100 the full control effect.

Cn1ccc2cc3c(cc21)CCN3C(=O)Nc1cccnc1
inactive: cytotoxicity increase [1] 1.72% [at 15.8 µM] | cytotoxicity [2] -1.51% [at 15.8 µM] | cytotoxicity increase [3] -9.84% [at 15.8 µM] | cytotoxicity increase [4] -5.84% [at 15.8 µM] | activity change, negative = cytotoxic [5] -4.07% [at 15.8 µM] | activity change, negative = cytotoxicity [6] -8.85% [at 15.8 µM] | activity change, negative = cytotoxicity [7] -3.76% [at 15.8 µM] | activity change [8] -2.95% [at 15.8 µM, hits give high values] | activity change, negative = cytotoxicity [9] -0.377% [at 15.8 µM]

CCCCCCCCN(C)CCCCCCCC
active: Potency [3] 22.1 µM
inactive: outcome [10] | Potency [4] | Potency [6] | Potency [7] | Potency [8] | Potency [9]

CCN(CC)C(=O)c1ccc(O)c(OC)c1
inactive: outcome [10] | Potency [2] | Potency [3] | Potency [4] | outcome [5] | Potency [6] | Potency [7] | Potency [8] | Potency [9]

CCC(=O)Nc1cccc(N)c1
inactive: Potency [1] | Potency [2] | Potency [3] | Potency [4] | outcome [5] | Potency [6] | Potency [7] | Potency [8] | Potency [9]

C=CCn1c(=O)n([C@@H]2O[C@H](CO)[C@@H](O)[C@H]2O)c2nc(N)[nH]c(=O)c21
inactive: outcome [10] | Potency [2] | Potency [3] | Potency [4] | outcome [5] | Potency [6] | Potency [8] | Potency [9]

CC/C=C\C#N
inactive: outcome [10] | Potency [3] | Potency [4] | Potency [6] | Potency [8] | Potency [9]

CC(=O)O[C@H](CC(=O)[O-])C[N+](C)(C)C
inactive: Potency [1] | Potency [2] | Potency [3] | Potency [4] | outcome [5] | Potency [6] | Potency [7] | Potency [8] | Potency [9]

c1ccc(CCCc2ccccn2)cc1
inactive: outcome [10] | Potency [3] | Potency [4] | outcome [5] | Potency [6] | Potency [7] | Potency [8] | Potency [9]

CCN1CCCC(OC(=O)C(c2ccccc2)c2ccccc2)C1 (centres undefined)
inactive: outcome [10] | Potency [2] | Potency [3] | Potency [4] | outcome [5] | Potency [6] | Potency [8] | Potency [9]

CC(C)CCOC(=O)CC(C)C
inactive: outcome [10] | Potency [2] | Potency [3] | outcome [5] | Potency [6] | Potency [7] | Potency [9]

CCO[Si](CCCN=C=O)(OCC)OCC
inactive: outcome [10] | Potency [2] | Potency [3] | Potency [4] | outcome [5] | Potency [6] | Potency [7] | Potency [8] | Potency [9]

COc1ccc(N=[N+]([O-])c2ccc(OC)cc2)cc1
inactive: outcome [10] | Potency [2] | Potency [3] | Potency [4] | outcome [5] | Potency [6] | Potency [7] | Potency [8] | Potency [9]

COc1cc(O)cc(O)c1
inactive: Potency [1] | Potency [2] | Potency [3] | Potency [4] | outcome [5] | Potency [6] | Potency [7] | Potency [8] | Potency [9]

C=C(C)C(=O)NCCC[N+](C)(C)C
inactive: outcome [10] | Potency [2] | Potency [3] | Potency [4] | outcome [5] | Potency [6] | Potency [8] | Potency [9]

Nc1cc(C(Cl)=C(Cl)Cl)c(S(N)(=O)=O)cc1S(N)(=O)=O
inactive: Potency [1] | Potency [3] | Potency [4] | outcome [5] | Potency [6] | Potency [7] | Potency [8] | Potency [9]

NC(=O)Nc1nc2ccccc2[nH]1
inactive: Potency [2] | Potency [3] | Potency [4] | outcome [5] | Potency [6] | Potency [7] | Potency [9]

CC(=O)CCc1ccc(O)cc1
inactive: Potency [2] | Potency [3] | Potency [4] | outcome [5] | Potency [6] | Potency [8] | Potency [9]

CCCC(=O)O[C@]1(C(=O)CCl)[C@@H](C)C[C@H]2[C@@H]3CCC4=CC(=O)C=C[C@]4(C)[C@@]3(F)C(=O)C[C@@]21C
inactive: Potency [1] | Potency [3] | Potency [4] | outcome [5] | Potency [6] | Potency [7] | Potency [8] | Potency [9]

COC(=O)C1=C(C)NC(C)=C(C(=O)OCC(C)=O)C1c1ccccc1[N+](=O)[O-] (centres undefined)
inactive: Potency [2] | Potency [3] | Potency [4] | Potency [6] | Potency [7] | Potency [8]

CCCCC=O
inactive: Potency [2] | Potency [3] | Potency [4] | outcome [5] | Potency [6] | Potency [7] | Potency [8] | Potency [9]

OC/C=C/c1ccccc1
inactive: Potency [2] | Potency [3] | Potency [4] | outcome [5] | Potency [6] | Potency [8] | Potency [9]

COc1nc(C)nc(N)n1
inactive: Potency [1] | Potency [2] | Potency [3] | Potency [4] | Potency [6] | Potency [7] | Potency [8] | Potency [9]

CO[Si](OC)(OC)OC
inactive: Potency [1] | Potency [3] | Potency [4] | Potency [6] | Potency [7] | Potency [8] | Potency [9]

C/C=C1\C(=O)C[C@H]2[C@@H]3CCC4=CC(=O)CC[C@]4(C)[C@H]3CC[C@]12C
inactive: Potency [3] | Potency [4] | outcome [5] | Potency [8]
active: Potency [9] 7.61 µM

CC1=CC(C)C(C=O)C(C)C1 (centres undefined)
inactive: Potency [2] | Potency [3] | Potency [4] | outcome [5] | Potency [6] | Potency [7] | Potency [8] | Potency [9]

NCCN1CCNC1=O
inactive: Potency [3] | Potency [4] | outcome [5] | Potency [6] | Potency [7] | Potency [8]

CCN(CC)S(=O)(=O)c1ccc(C(=O)O)cc1
inactive: Potency [3] | outcome [5]

COC(=O)CCCC(=O)O
inactive: Potency [1] | Potency [3] | Potency [4] | Potency [6] | Potency [7] | Potency [8] | Potency [9]

Fc1ccccc1-c1ccccc1
inactive: Potency [2] | Potency [4] | outcome [5] | Potency [6] | Potency [7] | Potency [8] | Potency [9]

O=C(O)/C=C/c1ccc(/C=C/C(=O)O)cc1
inactive: Potency [2] | Potency [3] | Potency [4] | Potency [6] | Potency [7] | Potency [8] | Potency [9]

OCCCCCCO
inactive: Potency [1] | Potency [2] | Potency [3] | Potency [4] | outcome [5] | Potency [6] | Potency [7] | Potency [8] | Potency [9]

CC(=O)OC(C)(C)C
inactive: Potency [1] | Potency [2] | Potency [3] | Potency [4] | Potency [6] | Potency [7] | Potency [8] | Potency [9]

CC(C)CCCC(C)CCCC(C)CCCCC(C)CCCC(C)CCCC(C)C (centres undefined)
inactive: Potency [1] | Potency [2] | Potency [3] | Potency [4] | Potency [6] | Potency [7] | Potency [8]

CCCCCC[C@@H](CCC)C(=O)O
inactive: Potency [2] | Potency [3] | Potency [4] | outcome [5] | Potency [6] | Potency [7] | Potency [8] | Potency [9]

C1CCCCCCCCCCC1
inactive: cytotoxicity increase [1] -37.3% [at 15.8 µM] | cytotoxicity [2] -1.21% [at 15.8 µM] | cytotoxicity increase [3] -10.5% [at 15.8 µM] | cytotoxicity increase [4] -28.5% [at 15.8 µM] | activity change, negative = cytotoxic [5] -3.94% [at 15.8 µM] | activity change [8] -33.7% [at 15.8 µM, hits give high values] | activity change, negative = cytotoxicity [9] -19.7% [at 15.8 µM]

CC/C=C\CCCCO
inactive: Potency [2] | Potency [4] | outcome [5] | Potency [6] | Potency [7] | Potency [8] | Potency [9]

CC(CCO)CCCC(C)(C)O (centres undefined)
inactive: Potency [1] | Potency [2] | Potency [3] | Potency [4] | outcome [5] | Potency [6] | Potency [8] | Potency [9]

C1C2OC2C2C1C1CC2C2OC12 (centres undefined)
inactive: Potency [1] | Potency [2] | Potency [3] | Potency [4] | outcome [5] | Potency [6] | Potency [7] | Potency [8] | Potency [9]

OC1OC[C@@H](O)[C@H](O)[C@H]1O (some centres undefined)
inactive: Potency [1] | Potency [3] | Potency [4] | outcome [5] | Potency [6] | Potency [8] | Potency [9]

CSc1ccc(C=O)cc1
inactive: Potency [1] | Potency [2] | Potency [3] | Potency [4] | outcome [5] | Potency [6] | Potency [8] | Potency [9]

CCC(=O)/C=C/c1ccc(OC)cc1
inactive: Potency [1] | Potency [3] | Potency [4] | outcome [5] | Potency [6] | Potency [7] | Potency [8] | Potency [9]

Cn1cnc2c(=O)[nH]c(N)nc21
inactive: Potency [1] | Potency [2] | Potency [3] | Potency [4] | Potency [6] | Potency [8] | Potency [9]

CN1[C@@H]2CC[C@H]1CC(NC(=O)n1c(=O)[nH]c3ccccc31)C2 (some centres undefined)
inactive: Potency [1] | Potency [3] | Potency [4] | outcome [5] | Potency [6] | Potency [7] | Potency [8] | Potency [9]

Cc1nccn1CC1CCc2c(c3ccccc3n2C)C1=O (centres undefined)
inactive: Potency [1] | Potency [2] | Potency [3] | Potency [4] | outcome [5] | Potency [6] | Potency [8]

CC1CCN(CCCC(=O)c2ccc(F)cc2)CC1
inactive: Potency [3] | Potency [4] | outcome [5] | Potency [6] | Potency [7] | Potency [8]

CCOC(=O)Nc1ccc2c(c1)N(C(=O)CCN1CCOCC1)c1ccccc1S2
inactive: Potency [3] | Potency [4] | outcome [5] | Potency [6] | Potency [8] | Potency [9]

O=C(O)C1CCC1
inactive: Potency [1] | Potency [2] | Potency [3] | Potency [4] | outcome [5] | Potency [6] | Potency [7] | Potency [8] | Potency [9]

CCC(C)OC(=O)N1CCCCC1CCO (centres undefined)
inactive: Potency [3] | Potency [4] | outcome [5] | Potency [6] | Potency [7] | Potency [8]

COc1cc(C)cc(O)c1
inactive: Potency [2] | Potency [3] | Potency [4] | outcome [5] | Potency [6] | Potency [7] | Potency [8] | Potency [9]

CCCC=O
inactive: Potency [2] | Potency [3] | Potency [4] | outcome [5] | Potency [6] | Potency [7] | Potency [8] | Potency [9]

C=CC(=O)OCCCCCC
inactive: Potency [1] | Potency [2] | Potency [3] | Potency [4] | outcome [5] | Potency [6] | Potency [7] | Potency [8] | Potency [9]

Cc1onc(-c2ccccc2)c1-c1ccc(S(N)(=O)=O)cc1
inactive: Potency [1] | Potency [3] | Potency [4] | outcome [5] | Potency [8] | Potency [9]
